Most compounds without a hit are left out; they make up all but 4.1% or so of the library.
DAX1 inh-1: NR0B1 (DAX1) inhibition; P51843; HEK293 Gal4-DAX1 luciferase reporter, luminescence; inhibition, % at 6.75 µM; 340,000 tested, 0.99% active; AID 504766;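 active means inhibition above the mean over all tested compounds plus 3 SD, cut at about 4.2% in these data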;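 further: 0% = DAX1-transfected cells with DMSO and 100% = empty-vector control cells with DMSO; inhibition shows as a rise in luminescence from relieved DAX1 repression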
Target sequence (P51843 207-470 limits assumed): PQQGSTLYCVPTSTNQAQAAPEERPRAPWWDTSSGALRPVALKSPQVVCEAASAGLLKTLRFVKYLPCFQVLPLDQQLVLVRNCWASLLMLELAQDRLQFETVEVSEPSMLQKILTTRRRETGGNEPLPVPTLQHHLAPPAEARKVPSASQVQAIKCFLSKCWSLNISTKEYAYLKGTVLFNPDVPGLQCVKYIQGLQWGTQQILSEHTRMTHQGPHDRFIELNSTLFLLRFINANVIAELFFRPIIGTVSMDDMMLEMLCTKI
DAX1 inh-2: blocks DAX1 repression of SF-1 activated StAR promoter; HEK293T StAR-luciferase reporter, SF-1/DAX-1 repression relief; inhibition, % at 6.8 µM; 370,000 tested, 1.1% active; AID 652010;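 active means inhibition above the mean over all tested compounds plus 3 SD, cut at about 3.6% in these data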;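 further: 0% = DAX-1 cells with DMSO and 100% = cells lacking DAX-1 with DMSO; higher inhibition means more luminescence from relief of DAX-1 repression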
hcDAF-12 act: activates DAF-12 receptor from parasite H. contortus. HEK293 hcDAF-12 lit1-tk-luc reporter, luminescence; 0% DMSO, 100% Δ7-dafachronic acid. activation, % at 6.8 µM. 370,000 tested, 1.4% active. AID 652067;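 active means activation above the mean of all tested compounds plus 3 SD, cut at about 5.5% in these data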;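 further: 100% = response to 3 µM Δ7-dafachronic acid high control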
hgDAF12 agonist: hgDAF-12 agonism, primary luciferase screen. HEK293 GAL4-hgDAF12 UAS-luciferase reporter, agonist luminescence; normalized to butyrate control. activation, % at 6.8 µM. 370,000 tested, 1.8% active. AID 687014;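 active means activation above a cutoff set at the mean of all screened compounds plus 3 SD, cut at about 10% in these data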;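 further: 0% = DMSO wells and 100% = sodium butyrate wells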
ssDAF-12 act: S. stercoralis DAF-12 activation, primary screen | HEK293 ssDAF-12/GRIP1 lit1-tk-luc reporter, luminescence; % of 3 µM dafachronic acid response | 370,000 tested, 1% active | activation, % at 6.8 µM;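 active means activation above the mean over all tested compounds plus 3 SD, cut at about 0.9% in these data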;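 further: 0% = DMSO-only wells and 100% = 3 µM delta7-dafachronic acid wells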
Starred values were filed as active, the others as inactive.

What do the screens show for `C[N+]1=C(N)NC2=C3CCCCC3ONC2C1` (configuration not stated)?
hcDAF-12 act: -1.0; hgDAF12 agonist: 3.1; ssDAF-12 act: -1.7

What do the screens show for `Cc1c(N=Nc2c(O)n(-c3ccc(Br)cc3)c(=O)[nH]c2=O)c(=O)n(-c2ccccc2)n1C`?
DAX1 inh-1: 2.4; DAX1 inh-2: 0.5; hcDAF-12 act: -0.5; hgDAF12 agonist: -2.3; ssDAF-12 act: -0.8

Results for C[C@]12CCC3C(CC[C@H]4C[C@@H](O)CC[C@]34C)C1=CC[C@@H]2O (some centres not stated) ?
DAX1 inh-1: -0.7; DAX1 inh-2: 0.6; hcDAF-12 act: -1.4; hgDAF12 agonist: -0.9; ssDAF-12 act: -0.8

How did Clc1ccccc1NC1=NCCCS1 do in these assays?
DAX1 inh-1: -0.2; DAX1 inh-2: 0.3; hcDAF-12 act: 0.2; hgDAF12 agonist: 0.7; ssDAF-12 act: -0.9

What do the screens show for `COCCN1C(=O)NC(=O)/C(=C\c2ccc(F)cc2)C1=O`?
DAX1 inh-1: -0.2; DAX1 inh-2: 0.2; hcDAF-12 act: -1.2; hgDAF12 agonist: 4.9; ssDAF-12 act: -1.5

What do the screens show for `CN1C(=O)c2ccccc2NC(=O)C1Cc1ccccc1` (configuration not stated)?
DAX1 inh-1: 4.9*; DAX1 inh-2: 0.3; hcDAF-12 act: -1.4; hgDAF12 agonist: 0.4; ssDAF-12 act: -0.4

How did CCOC(=O)[C@]12Cc3ccccc3[C@H]1N(C(C)C)C(=O)c1ccccc12 do in these assays?
DAX1 inh-2: 4.5*; hcDAF-12 act: -0.9; hgDAF12 agonist: -2.0; ssDAF-12 act: -1.1

What do the screens show for `O=c1cc(CN2CCNCC2)nc2sccn12`?
DAX1 inh-1: 4.9*; DAX1 inh-2: 0.1; hcDAF-12 act: 0.3; hgDAF12 agonist: 1.1; ssDAF-12 act: -1.2

What do the screens show for `CC1(C)CN=C(Nc2nc3ccccc3s2)S1`?
DAX1 inh-1: 3.4; DAX1 inh-2: 3.0; hcDAF-12 act: 5.4; hgDAF12 agonist: 9.7; ssDAF-12 act: 1.5*

How did O=C1NC(=O)C(=Cc2ccc(Oc3ccc([N+](=O)[O-])cc3)cc2)C(=O)N1 do in these assays?
DAX1 inh-1: 0.6

What do the screens show for `COC(=O)C(O)(c1ccc(NC(=O)NC2CCCCC2)cc1)C(F)(F)F` (configuration not stated)?
DAX1 inh-1: 0.9; DAX1 inh-2: 1.8; hcDAF-12 act: 0.9; hgDAF12 agonist: 11.3*; ssDAF-12 act: 0.7

How did O=c1[nH]c(=S)n(C2CC2)c(O)c1C=NCC1CCCO1 (configuration not stated) do in these assays?
DAX1 inh-1: 0.2; DAX1 inh-2: -0.3; hcDAF-12 act: -1.4; hgDAF12 agonist: -0.6; ssDAF-12 act: -2.0

How did COC(=O)c1c(C)[nH]c(C(=O)C(Cc2ccccc2)N(C)C)c1C (configuration not stated) do in these assays?
DAX1 inh-1: -0.3; DAX1 inh-2: 0.0; hcDAF-12 act: 6.4*; hgDAF12 agonist: 1.9; ssDAF-12 act: -0.1

Results for CC(=O)O[C@@]12CO[C@@H]1C[C@H](O)[C@@]1(C)C(=O)[C@H](O)C3=C(C)[C@@H](O)C[C@@](O)([C@@H](OC(=O)c4ccccc4)C12)C3(C)C (some centres not stated) ?
DAX1 inh-1: 4.3*; DAX1 inh-2: 0.6; hcDAF-12 act: 0.2; hgDAF12 agonist: 0.7; ssDAF-12 act: -1.4

Results for COc1cc(C(=O)O)cc(OC)c1OC ?
DAX1 inh-1: 8.4*; DAX1 inh-2: 0.3; hcDAF-12 act: -2.4; hgDAF12 agonist: 1.5; ssDAF-12 act: -1.0

What do the screens show for `O=C(CN1CC(c2ccccc2)CC1=O)Nc1ccc(F)cc1` (configuration not stated)?
DAX1 inh-1: 5.2*; DAX1 inh-2: -0.7; hcDAF-12 act: -1.6; hgDAF12 agonist: 2.3; ssDAF-12 act: -1.6

What do the screens show for `O=C1NC(=S)N(c2ccc(Br)cc2)C(=O)/C1=C/N1CCN(C(=O)c2ccco2)CC1`?
DAX1 inh-1: 4.7*; DAX1 inh-2: 0.0; hcDAF-12 act: 0.6; hgDAF12 agonist: 1.2; ssDAF-12 act: -1.2

What do the screens show for `O=C(N/N=C/c1c(O)n(Cc2ccc(F)cc2)c(=O)[nH]c1=O)c1ccccc1`?
DAX1 inh-1: 6.6*; DAX1 inh-2: 0.4; hcDAF-12 act: 0.9; hgDAF12 agonist: 10.9*; ssDAF-12 act: -1.2

Results for COC(=O)c1ccc(C(C(=O)NC2CCCCC2)N(CCN2CCOCC2)C(=O)Cc2cccs2)cc1 (configuration not stated) ?
DAX1 inh-1: -0.2; DAX1 inh-2: 0.2; hcDAF-12 act: -2.5; hgDAF12 agonist: -2.1; ssDAF-12 act: -1.5

How did O=c1[nH]c(=S)n(Cc2ccc(F)cc2)c(O)c1C=NCC1CCCO1 (configuration not stated) do in these assays?
DAX1 inh-1: 6.2*; DAX1 inh-2: -0.7; hcDAF-12 act: -2.1; hgDAF12 agonist: 2.0; ssDAF-12 act: -1.4

Results for C[C@H](CO)N1C[C@H](C)[C@H](CN(C)C(=O)Oc2cccc3ccccc23)OCc2cnnn2CCCC1=O ?
DAX1 inh-1: 0.1; DAX1 inh-2: 1.4; hcDAF-12 act: -0.7; hgDAF12 agonist: -0.3; ssDAF-12 act: -0.8

What do the screens show for `COc1ccc(NP2(=O)NCCCN2)cc1`?
DAX1 inh-1: -0.5; DAX1 inh-2: 0.6; hcDAF-12 act: -1.2; hgDAF12 agonist: 1.3; ssDAF-12 act: -0.9

Results for O=C(NCCN1CCC2(CC1)C(=O)NCN2c1ccccc1)c1ccc(Cl)c(Cl)c1 ?
DAX1 inh-2: 1.1; hcDAF-12 act: -0.4; hgDAF12 agonist: 3.0; ssDAF-12 act: -0.6

What do the screens show for `CN(C)c1ccc(/C=C2\C(=O)NC(=O)N(CCc3ccc(F)cc3)C2=O)cc1`?
DAX1 inh-1: 5.5*; DAX1 inh-2: -0.3; hcDAF-12 act: -1.4; hgDAF12 agonist: -0.5; ssDAF-12 act: -1.9

What do the screens show for `CCP(=S)(CC)c1ccc(N(C)C)cc1`?
DAX1 inh-1: 0.8; DAX1 inh-2: -0.7; hcDAF-12 act: -1.0; hgDAF12 agonist: -0.1; ssDAF-12 act: -1.1

What do the screens show for `COc1ccc(-c2nn(CCC#N)cc2C(=O)Nc2ccccc2Br)cc1`?
DAX1 inh-1: -1.5; DAX1 inh-2: -0.2; hcDAF-12 act: -1.1; hgDAF12 agonist: -0.1; ssDAF-12 act: -1.5

What do the screens show for `Cc1cccc2c1=NC(=O)/C(=C/c1c(O)[nH]c(=O)[nH]c1=O)C=2`?
DAX1 inh-1: 1.5; DAX1 inh-2: -0.4; hcDAF-12 act: 5.4; hgDAF12 agonist: -0.1; ssDAF-12 act: 0.1

What do the screens show for `CN(C)P(=O)(N(C)C)N1CC1`?
DAX1 inh-1: 0.3; DAX1 inh-2: -1.2; hcDAF-12 act: 0.4; hgDAF12 agonist: -0.2; ssDAF-12 act: -1.5

What do the screens show for `CN(C)C(=O)Oc1ccnc2cc(Cl)ccc12`?
DAX1 inh-1: 5.5*; DAX1 inh-2: -0.7; hcDAF-12 act: -1.9; hgDAF12 agonist: -1.5; ssDAF-12 act: -1.6

Results for COc1cc(CN2CCNCC2)cc(OC)c1OC ?
DAX1 inh-1: -0.3; DAX1 inh-2: -0.3; hcDAF-12 act: 0.8; hgDAF12 agonist: 4.7; ssDAF-12 act: 1.0*

Source: PubChem BioAssay
